HTT ATP protect: Huntington cell model cytoprotection by ATP luminescence; PC12 HTT-Q103 induced, cytoprotection, ATP luminescence, 40 h; Potency, µM (doses to about 56.4 µM), for inactives: cytoprotection (ATP increase), actives largely listed as activators; 230,000 tested, 0.14% active; AID 1471; also: potency is read from the fitted curve at half-maximal effect; % of control where 0% means no effect; nearly all actives have a fitted effect of over 45% in size
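Compounds were screened for protection of PC12 cells against cell death after tebufenozide induction (100 nM final) of mutant Huntingtin exon 1 (Q103) fused to GFP.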
JMJD2E inh: JMJD2E (human) inhibition; AID 2147; Potency, µM (top dose mostly 57.1 µM), without a hit: at the highest dose activity change, negative = inhibition, usual class: inhibitors; B2RXH2; JMJD2E catalytic domain, FDH-coupled NADH fluorescence (FDH is formaldehyde dehydrogenase); 230,000 tested, 1.6% active; active = well fitted inhibition curve with a large enough effect, not every such curve was filed as active; inconclusive = small, poorly fitted or top-dose-only effect, or another doubt; inactive = no such curve, though single readings can be large or run the other way;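 also: potency is read from the fitted curve at half-maximal effect; 0% = wells with enzyme and -100% = buffer wells without enzyme; nearly all actives have a fitted effect of over 50% in size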
Target sequence (B2RXH2 1-337 limits assumed): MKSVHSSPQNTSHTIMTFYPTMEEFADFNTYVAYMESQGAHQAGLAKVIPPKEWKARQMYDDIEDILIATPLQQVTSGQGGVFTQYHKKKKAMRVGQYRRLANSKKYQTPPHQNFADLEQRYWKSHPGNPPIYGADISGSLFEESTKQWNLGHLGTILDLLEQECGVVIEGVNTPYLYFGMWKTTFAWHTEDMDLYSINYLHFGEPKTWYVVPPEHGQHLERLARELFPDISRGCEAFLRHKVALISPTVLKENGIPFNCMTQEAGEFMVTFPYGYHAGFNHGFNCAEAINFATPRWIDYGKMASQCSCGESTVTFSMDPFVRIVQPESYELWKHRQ
FBPA coupling cs: counter-screen for Giardia aldolase inhibitors: coupling enzyme system; coupling enzyme system counterscreen, AmpLite Red fluorescence; activity change, negative = inhibition, % at 58.2 µM, hits read low; 290,000 tested, 0.67% active; in the data active = activity change below about -30%; also: % is scaled to controls: 0 for no effect and ±100 for the full control effect
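Fluorescence at 525 nm excitation and 598 nm emission measured inhibition of the coupled detection system without aldolase. Compounds (at 57.5 uM final) were preincubated 10 min at room temperature with coupling enzyme reagent before a 20 min substrate/AmpLite Red step.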
HTT aggregate: mutant huntingtin aggregation inhibition | 220,000 tested, 1.1% active | PC12 HttQ103-GFP aggregates, Acumen cytometry, 40 h | Potency, µM (doses to about 46.1 µM), inactives show top-dose activity change, negative = inhibition, most hits filed as inhibitors; also: potency is read from the fitted curve at half-maximal effect; % is scaled to controls: 0 for no effect and ±100 for the full control effect; nearly all actives have a fitted effect of over 60% in size
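Aggregates are detected as GFP objects 1–25 µm with signal 6 STDEV over background in lysates of induced PC12 cells. These carry Huntingtin exon 1 with 103 glutamines fused to GFP under an ecdysone promoter; compounds titrated.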
VDR inhibitor: vitamin D3 receptor (human) inhibition | P11473 | VDR-SRC2-3 peptide fluorescence polarization, 2 h | Potency, µM, without a hit: max response, negative = inhibition, actives largely listed as inhibitors | 400,000 tested, 0.93% active; also: potency is read from the fitted curve at half-maximal effect; % is scaled to controls: 0 for no effect and ±100 for the full control effect
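FP read-out; VDR + SRC2-3 coactivator peptide; 23 nl compound by pintool; 2 h RT incubation; reagents held at 4 deg C, protected from light.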
RGS12 GoLoco inh: inhibitors of human Gai1-RGS12 GoLoco interaction (red fluorophore). P63096. Gai1:RGS12 GoLoco peptide FP, rhodamine, 10 min. Potency, µM (top dose mostly 61.6 µM), for inactives: at the highest dose activity, negative = inhibition, usual class: inhibitors. 230,000 tested, 0.44% active; active = well fitted inhibition curve with a large enough effect, not every such curve was filed as active; inactive = no such curve, though single readings can be large or run the other way; also: potency is read from the fitted curve at half-maximal effect; % is scaled to controls: 0 for no effect and ±100 for the full control effect; nearly all actives have a fitted effect of over 30% in size
* hit, by the source's call; ? = inconclusive; . = no result given; [ ] = dose if it differs, or a comment. Sampled rows, rich in hits. Any-hit rate of the full collection: about 2.3%. Unless noted, calls follow the shape of the dose curve; as a rule, active = well fitted curve in the direction sought with a large enough effect; inconclusive = small, poorly fitted or top-dose-only effect, or another doubt; inactive = no such curve, though single readings can be large; an effect the other way counts as inactive or inconclusive.

SMILES	HTT ATP protect	JMJD2E inh	FBPA coupling cs	HTT aggregate	VDR inhibitor	RGS12 GoLoco inh
Cc1c(NC(=O)c2ccco2)cccc1-c1nc2cccnc2s1	-17%[10 µM]	?	2	10µM*	-12%	5%
Cc1cc(Nc2ccc(Cl)cc2)nc(NCc2ccccc2)n1	.	?	-6	?	5%	5%
CCc1ccccc1NC(=O)c1noc(C(C)C)c1[N+](=O)[O-]	-19%	-1%	0	7.1µM*	-13%	15%
O=C(Nc1ccccc1F)c1ccc2c(Cl)c3c(nc2c1)CCC3	.	.	.	.	-14%	.
Cc1ccc(Cl)c(OCC(=O)Nc2ccccc2C(=O)NC2CC2)c1	.	.	.	.	8%	.
O=C(NCCc1ccccc1)c1noc2c1CCc1ccccc1-2	-13%	-2%	7	2%	7%	-4%
N#Cc1ccccc1NS(=O)(=O)c1ccc(N2CCCCS2(=O)=O)cc1	.	.	.	.	16%	.
CN1CCc2cc(O)c(O)cc2C(c2ccccc2)C1 (centres undefined)	.	20µM*	.	.	-1%	4%
COc1ccc(-c2coc3ccc(O[C@@H]4O[C@@H](COC(C)=O)[C@@H](OC(C)=O)[C@@H](OC(C)=O)[C@H]4OC(C)=O)c(OC(C)=O)c3c2=O)cc1	-20%	.	.	.	.	.
CCCn1c(-c2ccc(F)cc2)nc2c(NCCN3CCSCC3)nc(C)nc21	-36%	-12%	1	.	.	10%
COc1ccc(/C=N\Nc2ccccn2)c(OC)c1	.	.	0	.	-1%	.
Cc1cc(=O)oc2c(CN3CCC(C)CC3)c(O)c(Cl)cc12	-17%	?	1	6%	1%	22µM*
Cc1ccccc1N1CCN(Cc2c[nH]c3ccccc23)CC1	-53%[10 µM]	-27%	1	22µM*	-4%	-3%
COc1ccc(CC(=O)Nc2cccc(-c3nnc(-c4ccccc4)o3)c2)cc1OC	-149%[0.074 µM]	-1%	1	22µM*	17%	62%
COc1ccc(S(=O)(=O)c2cc(NS(=O)(=O)c3ccc(Cl)cc3)c(C)c(C)c2O)cc1	.	.	.	.	19%	.
Cc1ccccc1NC(=O)CSc1nc(-c2ccc(F)cc2)nc2c1Cc1ccccc1O2	.	.	.	.	-22%	.
CCN(CCO)c1nc(SC)nc2c1sc1nc(-c3ccco3)c3c(c12)CCC3	19%	3.5µM*	2	?	0%	33%
O=C(CSc1nnc2ncccn12)N1CCCCCC1	-14%	-25%	0	0.56µM*	21%	-2%
O=C(O)COc1cccc2nsnc12	-14%	20µM*	1	11%	-5%	-11%
CCNc1ncc2nc(-c3ccccc3)c(=O)n(CCOC)c2n1	-4%	.	0	.	-1%	-10%
CCOc1cc(/C=C\[N+](=O)[O-])ccc1OCC(=O)Nc1ccccc1C	-3%	4%	2	12%	4.5µM*	-6%
CN1CCN(c2ccccc2NC(=O)Cc2cn(C)c3ccccc23)CC1	-54%	0%	1	25µM*	23%	-3%
O=C(COC(=O)CCSc1ccc(Cl)cc1)NCCc1ccccc1	10%[10 µM]	4%	3	?	-4%	.
COCCn1c(C)cc(C2=NNC(=Nc3ccccc3F)SC2)c1C	-45%	25µM*	-6	12%	-9%	16%
CCN1/C(=C2\SC(=S)N(Cc3ccccc3)C2=O)Sc2ccccc21	27%[10 µM]	9%	-3	5%	-14%	13%
O=[N+]([O-])c1cccc2c[nH]nc12	-58%[1.9 µM]	35µM*	-12	.	-13%	-15%
CCCCCCCC1=CC2=C(Cl)C(=O)C(C)(OC(C)=O)C(=O)C2=CO1 (centres undefined)	-73%	-10%	0	.	50µM*	10%
CCOC(=O)c1c(NC(=O)CN(C)C)sc(C(=O)N(CC)CC)c1C	0%	-17%	0	-7%	12%	10%
c1csc(CNc2ccnc(-c3ccoc3)n2)c1	-31%	.	-3	.	22µM*	3%

Compound activity (PubChem)
